NALP3 yeast inh: blocks the NALP3 inflammasome reconstituted in yeast | hit rate 0.39% among 330,000 | Yeast reconstituted NLRP3/ASC/caspase-1, beta-gal luminescence, 24 h | inhibition, % at 10 µM;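 active means inhibition of 50% or more; inactive means inhibition below 50%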
PfHsp90 yeast 2: reduces growth (ATP signal) of yeast expressing P. falciparum Hsp90; S. cerevisiae expressing PfHsp90, BacTiter-Glo ATP, 48 h; yeast lacking PDR1 and PDR3 efflux regulators; inhibition, % at 9.4 µM; hit rate 0.32% among 310,000;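 active means every replicate shows inhibition above about 80%, whatever the replicate mean, limit read from the data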
tim10-1 inh: growth inhibitors of tim10-1 mutant yeast | S. cerevisiae tim10-1 ts strain growth, BacTiter-Glo, 24 h | inhibition, % at 20 µM | hit rate 2.2% among 330,000 | AID 463190;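 active means inhibition of at least 40%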;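 further: mutant grown at 25 °C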
tim23-1 inh: tim23-1 yeast growth inhibition | inhibition, % at 20 µM | AID 463212 | S. cerevisiae tim23-1 growth, BacTiter-Glo luminescence, 24 h | hit rate 1.3% among 330,000;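 active means growth inhibition of the mutant yeast at or above 50%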;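 further: temperature-sensitive mutant grown at 25 °C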
TIM10 inh: inhibits growth of TIM10 yeast strain | S. cerevisiae TIM10 strain growth, BacTiter-Glo luminescence, 24 h | inhibition, % at 10 µM | hit rate 1.4% among 330,000 | AID 463195;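 active means inhibition of 40% or more at the single tested concentration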;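 further: wild-type TIM10 isogenic control strain grown at permissive 25 °C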
NALP1 inh: inhibitors of NALP1 inflammasome in yeast; S. cerevisiae NALP1/ASC/caspase-1 growth, X-gal OD620, 72 h; inhibition, % at 10 µM; hit rate 0.61% among 280,000; in the data active means inhibition mostly above about 24%, no sharp cut-off; inactive means mostly below about 32%
tim10-1 conf: tim10-1 yeast growth inhibition, confirmed. S. cerevisiae tim10-1 ts strain growth, BacTiter-Glo, 24 h. shares compounds with tim10-1 inh. AID 463213. hit rate 56% among 7,400. inhibition, % at 20 µM;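 active means inhibition of yeast growth at or above a set limit in either of two repeat tests at 20 µM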;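 further: tim10-1 mutant grown at permissive 25 °C to find synthetic lethal compounds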
TIM10 conf: confirmation of TIM10 yeast growth inhibitors; AID 463215; shares compounds with TIM10 inh; inhibition, % at 10 µM; hit rate 63% among 4,600; S. cerevisiae tim10 strain growth, BacTiter-Glo luminescence, 24 h;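 active means inhibition of yeast growth at or above a set limit in either of two replicates at 10 µM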; further: this counterscreen used the strain with wild-type TIM10
tim23-1 conf: tim23-1 yeast growth inhibition, confirmed. shares compounds with tim23-1 inh. S. cerevisiae tim23-1 growth, BacTiter-Glo luminescence, 24 h. inhibition, % at 20 µM. hit rate 83% among 4,400;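 active means inhibition above about 39% in either of two replicate wells at 20 µM, limit read from the data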;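 further: temperature-sensitive tim23-1 mutant grown at 25 °C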
Hits are given with their value; i = inactive; ? = inconclusive; nt = not tested or not shown; + = active, no number. This is a sample that favours compounds with a hit; in the whole collection about 4.2% have one here.

SMILES	NALP3 yeast inh	PfHsp90 yeast 2	tim10-1 inh	tim23-1 inh	TIM10 inh	NALP1 inh	tim10-1 conf	TIM10 conf	tim23-1 conf
CCn1c2ccccc2c2cc(/C(C)=N/O)ccc21	i	i	61	75	42	i	56	45	84
O=C(Cn1c(=O)c2cccn2c2cccnc21)N1CCN(c2ccccc2F)CC1	i	i	i	i	i	i	nt	nt	nt
CCCN(CC1CC1)C(=S)NC(=O)c1cc(Br)ccc1Cl	i	i	60	57	52	nt	37	51	52
Cc1nc(SCC(=O)Nc2ccc(CN3CCCC3)cc2)c2c(C)c(C)sc2n1	i	nt	51	53	51	nt	62	38	57
O=[N+]([O-])c1ccc(NC(=S)NCCc2ccc(F)cc2)cc1	i	i	75	74	64	i	70	i	70
O=C1CN(C(=O)COc2ccccc2)c2ccccc2N1	i	i	i	i	i	i	nt	nt	nt
O=C(N=C1SCC(=O)N1c1ccccc1Cl)c1ccco1	i	i	i	i	i	i	nt	nt	nt
O=C(OCC(=O)C12CC3CC(CC(C3)C1)C2)c1ccc(O)cc1O	i	101	53	76	i	nt	i	nt	62
Cc1cc(C)c2sc(NC(=O)C3=COCCO3)nc2c1	i	i	45	53	43	i	35	i	40
CC1CCCN(c2nc(NCc3ccco3)nc(N)c2[N+](=O)[O-])C1 (stereo not given)	i	i	i	i	i	i	nt	nt	nt
Oc1c(Br)cc(Br)cc1/C=N/n1c(-c2ccccc2)n[nH]c1=S	i	i	66	80	i	i	50	nt	88
O=[N+]([O-])c1cc([N+](=O)[O-])c(Oc2cccnc2Br)cc1NN1CCCCC1	i	i	i	i	i	i	nt	nt	nt
Cc1cccc(N2CCN(c3nc4ccccc4n4cnnc34)CC2)c1C	i	i	70	64	53	i	i	42	72
CCN1/C(=C/c2ccc3cc(C)ccc3[n+]2CC)Sc2ccc3sccc3c21	i	101	46	60	68	nt	45	74	69
O=C(Nc1ccc(OCC(F)(F)C(F)F)c(C(F)(F)F)c1)c1ccccc1O	i	i	81	54	62	i	76	i	69
Cc1nn(-c2ccccc2)c2c1C1(C(=O)N3c4c(cccc41)C(C)CC3(C)C)C(C#N)=C(N)O2 (stereo not given)	i	i	75	69	52	i	73	43	78
O=C(Nc1cc(Br)ccc1O)c1cc(-c2ccco2)on1	nt	i	nt	nt	nt	i	nt	nt	nt
CC(C)(C)C1C/C(=C/c2ccccn2)C(=O)/C(=C/c2ccccn2)C1 (stereo not given)	i	100	66	68	69	i	70	75	i
C=CCOc1c(Cl)cc(C(=S)N2CCCC2)cc1OCC	i	nt	i	i	i	i	nt	nt	nt
Cc1ccc(S(=O)(=O)NNC(=O)C2COc3ccccc3O2)cc1 (stereo not given)	i	i	i	i	i	i	nt	nt	nt
CC1=NN(c2nc3ccccc3[nH]2)C(=O)/C1=C/N(C)C	i	81	59	59	i	i	+	nt	59
CC1(C)Cc2c(ccc3ccccc23)C(=O)N1	i	?	i	i	i	i	nt	nt	nt
COCCN(C(=O)COC(=O)C(c1ccccc1)c1ccccc1)c1c(N)n(Cc2ccccc2)c(=O)[nH]c1=O	i	i	i	i	i	nt	nt	nt	nt
CC(=O)N[C@@H]1[C@@H](O)[C@@H]2OC(c3ccccc3)OC[C@H]2O[C@@H]1N=[N+]=[N-] (stereo not given in full)	i	i	i	i	i	i	nt	nt	nt
COc1ccc(/C(N)=N/OC(=O)CC2CCCCC2)cc1	i	i	59	57	66	i	64	38	54
SMILES	NALP3 yeast inh	PfHsp90 yeast 2	tim10-1 inh	tim23-1 inh	TIM10 inh	NALP1 inh	tim10-1 conf	TIM10 conf	tim23-1 conf
Cc1ccc(C(=O)NC2CCS(=O)(=O)C2)cc1S(=O)(=O)N1CCCCCC1 (stereo not given)	i	i	i	i	i	i	nt	nt	nt
O=C(Cc1c(F)cccc1Cl)Nc1nc2ccccc2s1	i	i	43	55	48	i	30	34	63
Cc1ccc(C(=O)O/N=C(\N)c2ccccc2)c(Cl)c1	i	i	71	83	74	nt	59	81	86
O=S(=O)(Nc1cccc(-n2cnnn2)c1)c1ccccc1F	i	i	i	i	i	i	nt	nt	nt
CC(C)(C)OC(=O)NOCC(=O)N(Cc1ccccc1)CC(O)COc1ccccc1 (stereo not given)	i	i	i	i	i	nt	nt	nt	nt
COc1ccc(OCCCC(=O)ON=C(N)c2ccccc2Cl)cc1	i	i	i	i	i	nt	nt	nt	nt
COc1ccc([N+](=O)[O-])c(S(=O)(=O)c2ccccc2)n1	i	nt	50	77	i	i	46	nt	47
COc1ccc(NC(=O)/C(Cl)=C(/Cl)S(=O)Cc2ccc(Cl)cc2)cn1 (stereo not given)	i	106	50	73	67	i	46	90	68
CC(=O)Oc1cccc(/C=C2\Sc3ccccc3C2=O)c1	i	i	44	86	i	i	48	nt	85
O=[N+]([O-])c1ccc(N2CCc3ccccc3C2)nc1	i	i	66	63	i	i	64	nt	i
Cc1cc(C)c2cc(CN(CCO)C(=O)Nc3ccc(F)cc3)c(=O)[nH]c2c1	i	i	i	i	i	i	nt	nt	nt
Clc1cc(Cl)c(OCCCCn2cncn2)c(Cl)c1	i	i	i	i	i	i	nt	nt	nt
O=C1/C(=C/c2ccccn2)COc2ccccc21	i	i	54	76	64	i	68	75	72
O=C(NNC(=O)c1ccccc1-c1ccccc1C(=O)O)c1ccccc1	i	i	i	i	i	i	nt	nt	nt
CC(=O)C1=NN(c2ccccc2)C(c2ccc3c(c2)OCO3)N1c1ccc(N2CCOCC2)cc1 (stereo not given)	i	i	i	i	i	i	nt	nt	nt
Nc1nc(=O)n(C2CCCO2)cc1Br (stereo not given)	nt	i	nt	nt	nt	nt	nt	nt	nt
C#CCOCCOCCOCCNc1nc(N2CCN(C(=O)[C@H](CCCN=C(N)N)n3cc(C(N)[C@H](C)CC)nn3)CC2)nc(N2CCN(C(=O)[C@H](CC(N)=O)n3cc(C(N)[C@@H](C)CC)nn3)CC2)n1 (stereo not given in full)	i	i	i	i	i	nt	nt	nt	nt
O=C(O)CCC1c2cc3c4cc2OC2Oc5cc6c(cc51)C(CCC(=O)O)c1cc5c7cc1OC(O6)c1cc6cc(c1)Oc1cc(cc(C(=O)O)c1)Oc1cc8cc(c1)C(Oc1cc(c(cc1C5CCC(=O)O)C3CCC(=O)O)OC(O4)c1cc(cc(c1)Oc1cc(cc(C(=O)O)c1)O8)Oc1cc(cc(C(=O)O)c1)Oc1cc(cc2c1)Oc1cc(cc(C(=O)O)c1)O6)O7 (stereo not given)	i	nt	i	i	i	nt	nt	nt	nt
C=CC[n+]1c(-c2ccc(Cl)cc2Cl)csc1Nc1c(C)n(C)n(-c2ccccc2)c1=O	i	i	49	52	i	i	38	nt	49
OC(COc1ccc(Br)cc1)CN1CCC(Cc2ccccc2)CC1 (stereo not given)	i	i	i	i	i	i	nt	nt	nt
N/C(=N/OC(=O)c1ccccc1Cl)c1ncc([N+](=O)[O-])s1	i	i	49	55	62	nt	50	73	i
Cc1ccc2occ(C(=O)c3ccco3)c(=O)c2c1	i	i	42	71	49	i	i	i	51
COC(=O)c1cc(S(=O)(=O)N2CCN(c3ccccc3)CC2)c[nH]1	i	i	i	i	i	i	nt	nt	nt

Screens from PubChem BioAssay.
